# Reference: the supplement of paper PMC6555819
# What was measured:
# Assay in all cases: PBM binding z-score (relative to random genomic background probes); higher = stronger binding; sequences stand for … in GC…GCGATTGACAGCGTAGAATGAAGG
# [1] = tested on: RARb homodimer (NR concentration 270 nM)
# How it was run: (§1)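 The probes on custom Agilent 4×180K protein-binding microarrays were double-stranded, with 34-nt variable regions bearing direct-repeat seeds, single-nucleotide variants, half-site ablations and random human genomic background sequences. Incubation lasted 1 h with ligand-free nuclear receptor dimers in PBS pH 7.4, 2% milk, 0.02% Triton X-100, 1 mM DTT, 0.2 mg/mL BSA and 0.4 mg/ml salmon testes DNA. Antibodies against each partner (one per run) detected bound dimers, and fluorescence scans were regression-normalized. Binding z-scores take the random background probes as reference.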
# [2] = tested on: RARg:RXRa (NR concentration 270 nM, RXRa partner concentration 90 nM)
# How it was run: as §1
# [3] = tested on: RARg homodimer (NR concentration 270 nM)
# How it was run: as §1
# [4] = tested on: RXRa DBDmut IVT, anti-RXR (DBD mutation: RXRa K156A/R161A, NR concentration 90 nM)
# How it was run: as §1
# [5] = tested on: RXRa homodimer (NR concentration 180 nM)
# How it was run: as §1
# [6] = tested on: THRa:RXRa (NR concentration 90 nM, RXRa partner concentration 90 nM)
# How it was run: as §1
# [7] = tested on: THRa homodimer (NR concentration 90 nM)
# How it was run: as §1
# [8] = tested on: VDR:RXRa (NR concentration 270 nM, RXRa partner concentration 90 nM)
# How it was run: as §1
# [9] = tested on: VDR homodimer (NR concentration 270 nM)
# How it was run: as §1
sequence,measurement,setting,value
CAAACTAGCTCACCGGAAGGTCAAAGTCCGCATG,PBM binding z-score,[1],3.98
same,PBM binding z-score,[2],3.23
same,PBM binding z-score,[3],2.5
same,PBM binding z-score,[4],0.916
same,PBM binding z-score,[5],3.25
same,PBM binding z-score,[6],2.67
same,PBM binding z-score,[7],1.55
same,PBM binding z-score,[8],2.8
same,PBM binding z-score,[9],2.17
CGAACTAGGTCATCCCGGACAGTGAATACATTGA,PBM binding z-score,[1],2.84
same,PBM binding z-score,[2],3.68
same,PBM binding z-score,[3],4.66
same,PBM binding z-score,[4],2.33
same,PBM binding z-score,[5],2.6
same,PBM binding z-score,[6],2.86
same,PBM binding z-score,[7],1.4
same,PBM binding z-score,[8],3.63
same,PBM binding z-score,[9],1.91
TCTTGTAGATCCAAGGTTAAGAAAGCCGAAGCCT,PBM binding z-score,[1],0.743
same,PBM binding z-score,[2],0.336
same,PBM binding z-score,[3],0.0629
same,PBM binding z-score,[4],0.928
same,PBM binding z-score,[5],1.13
same,PBM binding z-score,[6],1.27
same,PBM binding z-score,[7],0.204
same,PBM binding z-score,[8],0.448
same,PBM binding z-score,[9],0.0451
AGAATGAGGTTATTAAGATCAGGGAATTGCGGTC,PBM binding z-score,[1],1.05
same,PBM binding z-score,[2],1.17
same,PBM binding z-score,[3],0.93
same,PBM binding z-score,[4],1.91
same,PBM binding z-score,[5],1.89
same,PBM binding z-score,[6],2.18
same,PBM binding z-score,[7],0.599
same,PBM binding z-score,[8],2.62
same,PBM binding z-score,[9],0.931
ATATGTAGGTTACATCCGGGTAATTCAGGCTATG,PBM binding z-score,[1],0.673
same,PBM binding z-score,[2],1.08
same,PBM binding z-score,[3],1.06
same,PBM binding z-score,[4],0.788
same,PBM binding z-score,[5],0.887
same,PBM binding z-score,[6],2.3
same,PBM binding z-score,[7],0.727
same,PBM binding z-score,[8],0.536
same,PBM binding z-score,[9],0.278
CCTTGCGGGTCACGAGGTTATAGCACGACGAGCG,PBM binding z-score,[1],3.64
same,PBM binding z-score,[2],5.78
same,PBM binding z-score,[3],5.02
same,PBM binding z-score,[4],1.62
same,PBM binding z-score,[5],6.53
same,PBM binding z-score,[6],3.68
same,PBM binding z-score,[7],1.34
same,PBM binding z-score,[8],4.93
same,PBM binding z-score,[9],1.93
CCTAGTTGGTCAGGAGGTGACACACCGGATATGA,PBM binding z-score,[1],1.48
same,PBM binding z-score,[2],1.12
same,PBM binding z-score,[3],1.22
same,PBM binding z-score,[4],-0.691
same,PBM binding z-score,[5],0.768
same,PBM binding z-score,[6],1.18
same,PBM binding z-score,[7],0.64
same,PBM binding z-score,[8],0.277
same,PBM binding z-score,[9],0.232
ACAGACAGGTGATGAAGGTAAATCAGGCTATCAT,PBM binding z-score,[1],0.0548
same,PBM binding z-score,[2],0.28
same,PBM binding z-score,[3],0.373
same,PBM binding z-score,[4],-0.384
same,PBM binding z-score,[5],0.316
same,PBM binding z-score,[6],0.885
same,PBM binding z-score,[7],-0.061
same,PBM binding z-score,[8],0.133
same,PBM binding z-score,[9],-0.34
AGAATGAGGTTACCACAGATCAGGGAAACGCTTG,PBM binding z-score,[1],0.855
same,PBM binding z-score,[2],2
same,PBM binding z-score,[3],1.62
same,PBM binding z-score,[4],1.24
same,PBM binding z-score,[5],2.61
same,PBM binding z-score,[6],2.93
same,PBM binding z-score,[7],0.878
same,PBM binding z-score,[8],1.23
same,PBM binding z-score,[9],0.395
ACTATTAGTTGACTTAGGGCAATCGATACGACGC,PBM binding z-score,[1],0.586
same,PBM binding z-score,[2],0.781
same,PBM binding z-score,[3],0.924
same,PBM binding z-score,[4],0.592
same,PBM binding z-score,[5],0.921
same,PBM binding z-score,[6],1.31
same,PBM binding z-score,[7],0.18
same,PBM binding z-score,[8],0.462
same,PBM binding z-score,[9],0.448
CAAATTAGGTCACCGGAAGGTCAAAGTCCGCATG,PBM binding z-score,[1],5.53
same,PBM binding z-score,[2],8.32
same,PBM binding z-score,[3],7.57
same,PBM binding z-score,[4],2.34
same,PBM binding z-score,[5],6.18
same,PBM binding z-score,[6],4.78
same,PBM binding z-score,[7],3.89
same,PBM binding z-score,[8],5.86
same,PBM binding z-score,[9],3.8
AGAACGAGGGTACGCTGAGTTGATAGCAGAGTAG,PBM binding z-score,[1],-0.336
same,PBM binding z-score,[2],0.424
same,PBM binding z-score,[3],0.303
same,PBM binding z-score,[4],0.994
same,PBM binding z-score,[5],0.16
same,PBM binding z-score,[6],0.2
same,PBM binding z-score,[7],-0.484
same,PBM binding z-score,[8],1.15
same,PBM binding z-score,[9],2.14
ATACCAAGGTGATCGTGAGGTCGTTGACACTAAC,PBM binding z-score,[1],1.85
same,PBM binding z-score,[2],2.27
same,PBM binding z-score,[3],0.855
same,PBM binding z-score,[4],0.311
same,PBM binding z-score,[5],1.56
same,PBM binding z-score,[6],3.63
same,PBM binding z-score,[7],2.59
same,PBM binding z-score,[8],3.35
same,PBM binding z-score,[9],2.93
AGAACGAGGGCACGCCGAGTTGATAGCAGAGTAG,PBM binding z-score,[1],1.2
same,PBM binding z-score,[2],1.96
same,PBM binding z-score,[3],2.36
same,PBM binding z-score,[4],1.75
same,PBM binding z-score,[5],1.47
same,PBM binding z-score,[6],1.96
same,PBM binding z-score,[7],-0.089
same,PBM binding z-score,[8],2.27
same,PBM binding z-score,[9],1.81
TGTCAAAGTTCAATGGTAACGTAAGTATCCACAC,PBM binding z-score,[1],3.32
same,PBM binding z-score,[2],4.79
same,PBM binding z-score,[3],5.39
same,PBM binding z-score,[4],3.67
same,PBM binding z-score,[5],3.74
same,PBM binding z-score,[6],1.39
same,PBM binding z-score,[7],-0.627
same,PBM binding z-score,[8],3.81
same,PBM binding z-score,[9],3.52
ACTACAGGGTCATCGTAGGCCAGAGTACGCACAG,PBM binding z-score,[1],3.45
same,PBM binding z-score,[2],5.52
same,PBM binding z-score,[3],5.09
same,PBM binding z-score,[4],3.26
same,PBM binding z-score,[5],5.9
same,PBM binding z-score,[6],4.64
same,PBM binding z-score,[7],1.27
same,PBM binding z-score,[9],3.36
TAGCCTAGGTCAGATCTGGCCAGTATACGCTATA,PBM binding z-score,[1],1.82
same,PBM binding z-score,[2],2.73
same,PBM binding z-score,[3],3.49
same,PBM binding z-score,[4],-0.24
same,PBM binding z-score,[5],1.3
same,PBM binding z-score,[6],2.57
same,PBM binding z-score,[7],-0.423
same,PBM binding z-score,[8],0.166
same,PBM binding z-score,[9],-0.751
AGAATGAGGGTATTAAGATCAGGGAATTGCGGTC,PBM binding z-score,[1],0.61
same,PBM binding z-score,[2],0.0247
same,PBM binding z-score,[3],0.0754
same,PBM binding z-score,[4],0.633
same,PBM binding z-score,[5],0.379
same,PBM binding z-score,[6],0.534
same,PBM binding z-score,[7],0.27
same,PBM binding z-score,[8],0.128
same,PBM binding z-score,[9],0.315
